Results filed as inconclusive are left out. The source made the active and inactive calls. Unless noted, the call rests on the fitted dose curve.

Test [1] in a line: qHTS profiling of the MIPE4 collection as inhibitors of Plasmodium falciparum (3D7) proliferation (AID 743344; call rule not given here;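 further: scaled between DMSO vehicle wells and 0.29 µM artemisinin as full inhibition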). To be noted: P. falciparum 3D7 in erythrocytes, SYBR Green DNA fluorescence, 72 h; at 28.5 µM unless noted. A digest of the protocol:
(§1)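 Parasite DNA was quantified by SYBR Green I fluorescence (ex 485, em 535 nm) after overnight lysis in saponin/Triton buffer at room temperature. Cultures at 0.3% parasitemia and 2.5% hematocrit were first exposed to compound for 72 h at 37 C; signals were normalised to artemisinin (0.29 uM) and vehicle wells.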
(In general: qHTS replaces the single test concentration by a dilution series.)

A short description of test [2]: qHTS profiling of the MIPE4 collection as inhibitors of Plasmodium falciparum (DD2) proliferation (AID 743345; call rule not given here). As to conditions: P. falciparum Dd2 in erythrocytes, SYBR Green DNA, 72 h; at 28.5 µM unless noted. In short, it runs like this: as §1
Test [3] is described as follows: qHTS profiling of the MIPE4 collection as inhibitors of Plasmodium falciparum (DD2) proliferation (Rep 2) (AID 743346; call rule not given here). To be noted: P. falciparum Dd2 in erythrocytes, SYBR Green DNA, 72 h; at 28.5 µM unless noted. In short, it runs like this:
as §1

Test [4] in a line: qHTS for Inhibitors of the Functional Ribonucleoprotein Complex (vRNP) of Lassa (LASV) Arenavirus: LASV Primary Screen - GLuc reporter signal (AID 1347082; calls by dose curve; tested in HEK293 reporter line; further: nearly all actives have a fitted effect of over 60% in size; further: potency means the concentration at half of the fitted maximal effect; on activity change, negative = inhibition: on the % scale 0 is the no-effect control and ±100 the full control effect).
Test [5] in a line: qHTS for Inhibitors of the Functional Ribonucleoprotein Complex (vRNP) of Lassa (LASV) Arenavirus: Viability assay - alamar blue signal for LASV Primary Screen (AID 1347083; calls by dose curve; tested in HEK293 reporter line; further: nearly all actives have a fitted effect of over 80% in size; further: potency means the concentration at half of the fitted maximal effect).
A short description of test [6]: qHTS for Inhibitors of the Functional Ribonucleoprotein Complex (vRNP) of Lymphocytic Choriomeningitis Arenaviruses (LCMV): Viability assay - alamar blue signal for LCMV Primary Screen (AID 1347085; calls by dose curve; tested in HEK293 reporter line; further: nearly all actives have a fitted effect of over 80% in size; further: potency means the concentration at half of the fitted maximal effect).
Test [7] concerns the target Nucleoprotein (Lymphocytic choriomeningitis virus (strain Armstrong)) (UniProt P09992). Description: qHTS for Inhibitors of the Functional Ribonucleoprotein Complex (vRNP) of Lymphocytic Choriomeningitis Arenaviruses (LCMV): LCMV Primary Screen - GLuc reporter signal (AID 1347086). Further: nearly all actives have a fitted effect of over 70% in size. Further: potency means the concentration at half of the fitted maximal effect. On activity change, negative = inhibition: on the % scale 0 is the no-effect control and ±100 the full control effect.
Test [8] can be described thus: Primary qHTS for Huh7 cytotoxicity: counterscreen for inhibitors of MERS-S pseudotyped particle cell entry (AID 1479147). As to conditions: outcome: dose series up to 57.1 µM unless noted.
Test [9] can be described thus: Primary qHTS for inhibitors of MERS-S pseudo-typed particle cell entry (AID 1479149). Further: nearly all actives have a fitted effect of over 60% in size.
The nature of test [10]: Primary qHTS for Vero E6 cytotoxicity: counterscreen for inhibitors of SARS-S pseudo-typed particle cell entry (AID 1479150). On activity change, negative = cytotoxicity: on the % scale 0 is the no-effect control and ±100 the full control effect. To be noted: outcome: dose series up to 57.1 µM unless noted.
Test [11] is described as follows: Cytotoxicity counterscreen for inhibitors of SARS-CoV-2 cell entry (AID 1645845). Further: nearly all actives have a fitted effect of over 50% in size. Further: potency means the concentration at half of the fitted maximal effect. On activity change, negative = cytotoxicity: on the % scale 0 is the no-effect control and ±100 the full control effect. A digest of the protocol: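 Counterscreen run in the same HEK293-ACE2 line as the pseudotyped-particle entry assay, without particles. Viability after 48 h at 37 C was read as ATP luminescence, scaled between cell-containing and cell-free wells.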
A general note: A counterscreen serves to expose hits that act by an unwanted route or on another target.

Test [12] in a line: Primary qHTS to identify inhibitors of SARS-CoV-2 cell entry (AID 1645846). Further: nearly all actives have a fitted effect of over 45% in size. Further: potency means the concentration at half of the fitted maximal effect. As to conditions: activity change, negative = inhibition: at 57.1 µM (top of the series) unless noted. In short, it runs like this: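 Entry measured by luciferase signal 48 h after adding SARS-CoV-2-S pseudotyped MLV particles to HEK293-ACE2 cells preincubated 1 h with compounds. Normalisation: bald particles and spike particles.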

Test [13] deals with CRL-7250. Put plainly: qHTS assay to identify novel small-molecules to repurpose for Merkel cell carcinoma treatment (AID 1296009; active means well fitted curve in the direction sought with a large enough effect; an effect the other way counts as inactive or inconclusive; further: nearly all actives have a fitted effect of over 60% in size). To be noted: MCC and control cell lines, CellTiter-Glo viability, 72 h; series mostly up to 92 µM. In short, it runs like this: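 CellTiter-Glo luminescence after 72 hr compound exposure at 37 degree celsius gave cell viability. Libraries NPC and MIPE were run as 8- and 11-point dose responses; RLUs normalized to DMSO (negative) and no-cell (cytotoxicity) controls.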

Test [14] is described as follows: Primary qHTS for inhibitors of SARS-S pseudo-typed particle cell entry (AID 1479145). Further: nearly all actives have a fitted effect of over 45% in size.
The nature of test [15]: qHTS Assay for Lipid Storage Modulators (AID 1519). As to conditions: Drosophila S3 cells, BODIPY lipid droplet/cell ratio, laser cytometry, cells loaded with oleic acid. A digest of the protocol:
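Cells seeded at 5,000 per well were treated with compounds over a concentration series and loaded with oleic acid (400 uM, as added). Lipid droplet fluorescence (488 nm excitation, 500-530 nm channel) was read by laser-scanning cytometry and normalized to 20 uM Triacsin C.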

Test [16] in a line: Confirmatory qHTS for VERO E6 Cytotoxicity Assay: Counterscreen for SARS-CoV-2 CPE Assay (AID 1508605). Further: on the % scale 0 is the no-effect control and ±100 the full control effect; nearly all actives have a fitted effect of over 60% in size.
Test [17] can be described thus: Confirmatory qHTS for activators (rescue) of SARS-CoV-2 Cytopathic Effect (CPE) (AID 1508606). Further: 0% is about no effect; nearly all actives have a fitted effect of over 70% in size.
Test [18] in a line: Inducers of the Endoplasmic Reticulum Stress Response (ERSR) in human glioma: Validation (AID 504836; active means well fitted curve in the direction sought with a large enough effect; an effect the other way counts as inactive or inconclusive; further: 0% is about no effect). A digest of the protocol:
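Stably transfected U87-MG glioma cells carrying a GRP78-based luciferase sensor; 16 h compound incubation. Luminescence end-point read 10 min after Bright-Glo addition at room temperature.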

Sequence of Nucleoprotein (Lymphocytic choriomeningitis virus (strain Armstrong)) (P09992 whole entry, looked up): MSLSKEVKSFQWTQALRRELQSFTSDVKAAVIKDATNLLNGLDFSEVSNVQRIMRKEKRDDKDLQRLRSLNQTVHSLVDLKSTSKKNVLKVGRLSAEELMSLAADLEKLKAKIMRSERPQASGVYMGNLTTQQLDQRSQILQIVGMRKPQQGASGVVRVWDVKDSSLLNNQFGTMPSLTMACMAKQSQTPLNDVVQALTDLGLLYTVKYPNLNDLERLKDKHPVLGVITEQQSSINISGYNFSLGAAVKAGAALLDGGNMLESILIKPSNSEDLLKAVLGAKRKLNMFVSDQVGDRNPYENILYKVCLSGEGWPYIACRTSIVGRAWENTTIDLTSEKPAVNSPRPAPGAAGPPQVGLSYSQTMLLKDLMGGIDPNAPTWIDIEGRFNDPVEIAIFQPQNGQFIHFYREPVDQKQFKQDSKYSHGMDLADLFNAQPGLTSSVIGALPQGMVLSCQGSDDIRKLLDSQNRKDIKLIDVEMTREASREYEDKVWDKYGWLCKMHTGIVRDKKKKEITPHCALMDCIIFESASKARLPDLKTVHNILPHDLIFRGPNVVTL

With `COc1ccc(C2(C#N)CCC(C(=O)O)CC2)cc1OC1CCCC1` (stereo not drawn), in test [1], the parasite growth, % of DMSO control worked out at 91.7%. The parasite growth remaining, % of DMSO control (lower = more inhibition) in test [2] is 101%. The same molecule showed a parasite growth, % of control (lower = inhibition) in [3] of 88.4%. The Potency entry in test [4], in [5], in test [6], in test [7], in [9] and in test [11] was “inactive” each time. The Potency entry in [12] and in test [13] was “inactive” throughout. Also, the call in test [8] and in test [10] was inactive. Further, the activity change, negative = inhibition in test [12] was -18.7%.

Turning to `O=C(CCN1CCN(C(=O)OCc2cc(Cl)cc(Cl)c2)CC1)c1ccc2[nH]c(=O)oc2c1`, the Potency result in test [4], in test [5], in test [6], in [7], in test [11] and in test [13] was “inactive” each time. In [12], the activity change, negative = inhibition is -26.2%.

Turning to `O=C(NC1CCOCC1)c1ccc(-c2cc(-c3cn[nH]c3-c3ccccn3)ccn2)cc1`, the Potency entry in test [4], in test [5], in test [6], in test [7], in [11] and in [13] was “inactive” throughout. For the same molecule, the activity change, negative = inhibition in [12] was -3.94%.

On to `Nc1[nH]nc2nnc(-c3c(-c4ccccc4)nn4ccccc34)cc12`, for which the Potency entry in [4], in [5], in test [6], in test [7], in test [11] and in test [13] was “inactive” in each case.

For the molecule `Cc1ccccc1-n1c(Cn2nc(-c3cccc(O)c3)c3c(N)ncnc32)nc2cccc(C)c2c1=O`, the Potency in test [4] is 19.3 µM (active); in [5], 6.11 µM (active); in test [6], 4.32 µM (active); in [7] it was 3.85 µM (active). For the same molecule, the Potency entry in [11] and in test [13] was “inactive” throughout. Besides, the activity change, negative = inhibition in test [12] was -14.4%.

With `CCCCCCCCCCCCCCCCCCCCCCO`, the Potency result in test [4], in test [5], in [6], in test [7], in test [11] and in test [13] was “inactive” in each case. Moreover, the outcome is “inactive [at 0.573 µM]” in test [14], “inactive [at 0.573 µM]” in [8], “inactive [at 0.573 µM]” in test [9] and “inactive [at 0.702 µM]” in test [12]. Besides, the activity change, negative = cytotoxicity in [10] is 2.8% [at 0.573 µM] (inactive). In [12], the activity change, negative = inhibition was -17.8% [at 27.1 µM].

As to `CN(C)CC(C)(C)CNc1nn2c(-c3ccccc3)nnc2cc1C1CCC1`, the Potency result in test [4], in test [11] and in test [13] was “inactive” throughout. The Potency is 15.3 µM (active) in [5], 2.17 µM (active) in [6] and 17.2 µM (active) in [7]. The activity change, negative = inhibition in test [12] is -2.68%.

As to `CN1[C@H]2CC(OC(=O)[C@@H](CO)c3ccccc3)C[C@H]1[C@H]1O[C@H]12` (stereo partly drawn), the activity change, negative = inhibition in test [15] (at 25.7 µM (top of the series)) was -0.085% (inactive). Further, the max response in test [15] (measured here: cell count channel max response) was 9.59%; in [15] (measured here: lipid channel max response), 10.6%. In addition, the parasite growth, % of DMSO control in test [1] is 96.6%. Besides, in test [2], the parasite growth remaining, % of DMSO control (lower = more inhibition) stood at 107%. The same molecule had a parasite growth, % of control (lower = inhibition) in [3] of 72.3%. The Potency result in [4], in test [5], in test [6], in test [7] and in test [13] was “inactive” each time.

For `CCCCCCCCCCCCc1ccc(S(=O)(=O)Nc2nncs2)cc1`, the Potency entry in [4], in [5], in [6], in [7], in test [16] and in test [17] was “inactive” each time. Also, the Potency result in [11] and in test [13] was “inactive” throughout. Also, the activity change, negative = inhibition in test [12] is -14.7%.

For the molecule `Cc1ccc(CN2CCNCC2)cc1NC(=O)CNc1ccc(F)c(F)c1`, the Potency entry in test [4], in [5], in [6], in test [7], in test [11] and in test [12] was “inactive” in each case. Besides, the Potency entry in [13] is “inactive”.

On to `C[C@@H]1CCO[C@H]2Cn3cc(C(=O)NCc4ccc(F)cc4F)c(=O)c(O)c3C(=O)N12`, for which the Potency entry in test [4], in test [5], in test [6], in [7], in [14] and in test [9] was “inactive” throughout. Also, the Potency result in test [11] and in test [13] was “inactive” each time. Also, the call in test [8] and in test [10] was inactive. Besides, the activity change, negative = inhibition in test [12] was -84%.

Regarding `Cc1ccc(Nc2cc(-c3cccc(N4C(=O)c5ccccc5C4=O)c3)ncn2)cc1NS(C)(=O)=O`, the Potency result in test [4], in test [5], in test [6], in [7] and in test [13] was “inactive” each time. The Potency in [11] was 31.6 µM (active).

Take `CN1CCC(COc2cnc(-c3cccc(Cn4nc(-c5cccc(C#N)c5)ccc4=O)c3)nc2)CC1`: the Potency in test [4] was 5.44 µM (active); in test [5], 0.153 µM (active); in [6], 0.0611 µM (active); in [7], 0.685 µM (active). Further, the Potency result in [11] and in [13] was “inactive” in each case.

Take `O=C1CCC[C@@H]2[C@H]3CCC[N+]4([O-])CCC[C@@H](CN12)[C@@H]34` (stereo partly drawn): the Potency entry in [4], in [5], in [6], in [7], in [11] and in test [13] was “inactive” in each case. The activity change, negative = inhibition in [12] was -3.17%.

In the case of `c1ccc(CNc2nc(N3CCOc4ccccc43)nc3c2CCCC3)cc1`, the Potency result in [4], in test [5], in [6], in [7], in test [11] and in test [13] was “inactive” in each case.

On to `CCc1nc(-c2cccc(C)c2)c(-c2ccnc(NC(=O)c3ccccc3)c2)s1`, for which the Potency entry in test [4], in [5], in [6], in [7], in test [17] and in test [11] was “inactive” throughout. Besides, the Potency entry in test [13] is “inactive”. Besides, the Potency in test [12] was 25.1 µM (active).

`Cc1cnc(-c2cc(N3CCN(C(=O)CCS(C)(=O)=O)CC3)ncc2Cl)c(C)c1`: the Potency entry in test [4], in test [5], in test [6], in test [7], in test [11] and in test [13] was “inactive” in each case. The activity change, negative = inhibition in test [12] was -19%.

Take `OC(CCN1CCCCC1)(c1ccccc1)C1CCCCC1` (stereo not drawn): the molecule was classed as inactive in [18], in test [8] and in [10]. The Potency result in test [4], in test [5], in [6], in test [7], in [11] and in test [13] was “inactive” throughout.

On to `O=c1[nH]c(=O)n(C2CCCO2)cc1F` (stereo not drawn), for which the Potency result in test [4], in test [5], in test [6], in test [7], in test [11] and in [13] was “inactive” each time.

Values taken from PubChem BioAssay (NCATS).
